Data: PubChem BioAssay AID1159580 (chemical genetic matrix, 2015)
The whole screen tested about 5,500 compounds, of which about 2,000 (36%) were called active. Inconclusive results (about 18%) are left out. No stated cut-off is given here; in the data, active means normalized growth mostly below about 0.91 (no sharp cut-off); inconclusive means no clear call, values can overlap the other calls; inactive means mostly above about 0.92. The list shows a part of the results.

Assay: chemical genetic growth profiling, strain panel (AID 1159580);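 further: tested at 20 µM; growth read once vehicle control cultures reached saturation at 30 °C; 1 = growth at the plate median or of vehicle wells; lower values mean less growth of the strain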
Settings: S. cerevisiae deletion strains, growth OD

Measured: normalized growth

O=[N+]([O-])c1cc(C(F)(F)F)ccc1Oc1cc(C(F)(F)F)cc(C(F)(F)F)c1
inactive: locus YAL013W, strain DEP1, active compounds read low 1.03 | locus YBR229C, strain ROT2, active compounds read low 1 | locus YDL101C, strain DUN1, active compounds read low 1.04 | locus YDL134C, strain PPH21, active compounds read low 0.982 | locus YDR150W, strain NUM1, active compounds read low 1.02 | locus YEL061C, strain CIN8, active compounds read low 1.03 | locus YGR078C, strain PAC10, active compounds read low 1.01 | locus YHR030C, strain SLT2, active compounds read low 1.03 | locus YHR087W, strain rtc3, active compounds read low 1.02 | locus YJR043C, strain POL32, active compounds read low 0.996 | locus YJR075W, strain HOC1, active compounds read low 1.01 | locus YLR039C, strain RIC1, active compounds read low 1.02 | locus YLR058C, strain SHM2 (second series), active compounds read low 0.982 | locus YLR085C, strain ARP6, active compounds read low 1.01 | locus YLR262C, strain YPT6, active compounds read low 0.992 | locus YML094W, strain GIM5, active compounds read low 1.12 | locus YMR219W, strain ESC1, active compounds read low 0.99 | locus YMR263W, strain SAP30, active compounds read low 0.993 | locus YMR307W, strain GAS1, active compounds read low 1.12 | locus YNL128W, strain TEP1, active compounds read low 0.97 | locus YNL153C, strain GIM3, active compounds read low 1.03 | locus YNL298W, strain CLA4 (second series), active compounds read low 1.01 | locus YNL322C, strain KRE1, active compounds read low 1 | locus YNR030W, strain Alg12, active compounds read low 1.05 | locus YPL055C, strain LGE1, active compounds read low 1.09 | locus YPL241C, strain CIN2, active compounds read low 1.07 | locus YPR135W, strain CTF4, active compounds read low 1.12
